Nrf2 inh – blocks Nrf2 signaling | A549 ARE-Fluc reporter, luciferase luminescence, 18-24 h | Potency, µM (highest dose often 46 µM), inactives show top-dose activity change, negative = inhibition, most hits filed as inhibitors | hit rate 2.1% among 360,000 | AID 504444; also: % is scaled to controls: 0 for no effect and ±100 for the full control effect; nearly all actives have a fitted effect of over 60% in size
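Concentration-response testing used A549 ARE_Fluc cells at 5000 cells/well. Following an 18-24 h compound incubation, viability was read by fluorescence (Ex 405/Em 525) and luciferase output by luminescence.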
Nrf2 ARE act – activators of Nrf2 (ARE) signaling. hit rate 0.31% among 410,000. AREc32 ARE-luciferase reporter (MCF7-derived line), luminescence, 24 h. AID 624171. Potency, µM (titrated, usually from 46.1 µM), for inactives: at the top dose activation, hits mostly activators; also: % of control where 0% means no effect; nearly all actives have a fitted effect of over 65% in size
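Each well held 1000 AREc32 cells, which were incubated with compound for 24 hr at 37 deg C after overnight attachment, and ARE reporter activity was quantified by firefly luciferase luminescence.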
Pin1 inhibitor – inhibitors of human Pin1; Potency, µM (highest dose often 115 µM), for the others: top-dose activity, negative = inhibition, actives largely listed as inhibitors; Pin1 FP peptide displacement, HiFluor488, 10 min; AID 504891; Q13526; hit rate 0.009% among 390,000; active = well fitted inhibition curve with a large enough effect in the polarisation, with a control signal flat, not every such curve was filed as active; inconclusive = small, poorly fitted or top-dose-only effect, or effect the other way, or a change in a side signal; inactive = no such curve, though single readings can be large or run the other way; the % refers to the polarisation; also: % is scaled to controls: 0 for no effect and ±100 for the full control effect
Target sequence (Q13526 whole entry, looked up): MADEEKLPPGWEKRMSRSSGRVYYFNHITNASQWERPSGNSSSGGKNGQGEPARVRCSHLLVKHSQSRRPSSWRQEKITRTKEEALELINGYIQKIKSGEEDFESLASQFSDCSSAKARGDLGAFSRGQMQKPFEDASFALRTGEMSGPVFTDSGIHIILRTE
A549 viability – counter-screen for Nrf2 inhibitors: cytotoxicity in A549 cells | A549 ARE-Fluc cells, CellTiter-Fluor viability, 18-24 h | Potency, µM (highest dose often 46 µM), for the others: at the highest dose activity change, negative = cytotoxicity, hits mostly inhibitors | hit rate 0.16% among 390,000; also: % is scaled to controls: 0 for no effect and ±100 for the full control effect
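A549 ARE_Fluc cells in 5% FBS OPTI-MEM were exposed to compounds in concentration-response for 18-24 h at 37 deg C. Viability was read by CellTiter-Fluor fluorescence (Ex 405/Em 525) after 30 min, before the luciferase read.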
Numbers without * were called inactive; ! = a repeat was not active. Most compounds without a hit are left out; they make up all but 2.2% or so of the library. Unless noted, calls follow the shape of the dose curve; as a rule, active = well fitted curve in the direction sought with a large enough effect; inconclusive = small, poorly fitted or top-dose-only effect, or another doubt; inactive = no such curve, though single readings can be large; an effect the other way counts as inactive or inconclusive. Potency is read from the fitted curve at half-maximal effect.

Results for Cc1cc(C)cc(-n2c(/C=C/c3cccc(F)c3)nc3ccccc3c2=O)c1 ?
Nrf2 ARE act: 1%; Pin1 inhibitor: -1%; A549 viability: -1%

What do the screens show for `COC(=O)C1=C(c2ccc(OC(F)(F)F)cc2)C[C@@H]2CC[C@H]1N2C(=O)N1CCCC1`?
Nrf2 inh: inconclusive; Nrf2 ARE act: 0%; Pin1 inhibitor: -9%; A549 viability: -1%

Results for CC(C)n1c(=O)c(C=Nc2cccc([N+](=O)[O-])c2)c(O)n(CCc2ccccc2)c1=O ?
Nrf2 inh: -16%; Nrf2 ARE act: 11µM*; Pin1 inhibitor: 42%; A549 viability: -19%

What do the screens show for `CCOc1ccc(CCNC(=O)c2ccc(CS(=O)(=O)c3ccccc3C)o2)cc1OCC`?
Nrf2 inh: inconclusive; Nrf2 ARE act: 4%; Pin1 inhibitor: 1%; A549 viability: -5%

How did CNC(=O)c1cccn(Cc2cc(C(F)(F)F)cc(C(F)(F)F)c2)c1=O do in these assays?
Nrf2 inh: 5.2µM*; Nrf2 ARE act: 7%; Pin1 inhibitor: 6%; A549 viability: -19%

What do the screens show for `O=[N+]([O-])c1ccc(NCCNc2ccc([N+](=O)[O-])cc2)cc1`?
Nrf2 inh: -2%; Nrf2 ARE act: -1%; Pin1 inhibitor: inconclusive; A549 viability: -8%

What do the screens show for `COc1ccc(OCC(=O)N2CCN(Cc3cccc(OC)c3OC)CC2)cc1`?
Nrf2 inh: 8%; Nrf2 ARE act: 0%; Pin1 inhibitor: -6%; A549 viability: 0%

How did O=C(CSC1c2ccccc2-c2ccccc21)N/N=C/c1ccccc1O do in these assays?
Nrf2 inh: 5.2µM*; Nrf2 ARE act: 4%; Pin1 inhibitor: 8%; A549 viability: 21µM*

How did O=C(CO)C(O)C(O)C(O)CO (centres undefined) do in these assays?
Nrf2 inh: -18%; Nrf2 ARE act: -1%; Pin1 inhibitor: inconclusive; A549 viability: -5%

What do the screens show for `Cc1ccc(NC(=O)c2ncn(CC(=O)NCc3ccc4c(c3)OCO4)n2)cc1C`?
Nrf2 inh: inconclusive; Nrf2 ARE act: 3%; Pin1 inhibitor: 4%; A549 viability: -3%

How did Nc1ccc2ccc3cccc[n+]3c2c1 do in these assays?
Nrf2 inh: 13µM*; Nrf2 ARE act: 4%; Pin1 inhibitor: inconclusive; A549 viability: inconclusive

How did COC(=O)C1=C(c2ccc(OC(F)(F)F)cc2)C[C@@H]2CC[C@H]1N2C(=O)N1CCC(C)CC1 do in these assays?
Nrf2 inh: 18µM*; Nrf2 ARE act: 4%; Pin1 inhibitor: -8%; A549 viability: -7%

Results for CN1C2CCC1/C(=C/c1ccccn1)C(=O)/C2=C\c1ccccn1 ?
Nrf2 inh: 5.8µM*; Nrf2 ARE act: -3%; Pin1 inhibitor: -13%; A549 viability: 7.3µM*

What do the screens show for `COC(=O)c1ccc(NC(=O)c2cccn(Cc3ccccc3C)c2=O)cc1`?
Nrf2 ARE act: -1%; Pin1 inhibitor: -6%; A549 viability: 10%

What do the screens show for `CCOC(=O)c1ccc(N2C(=O)c3n[nH]c(-c4cccs4)c3C2c2ccc(OC)cc2OC)cc1` (centres undefined)?
Nrf2 inh: inconclusive; Nrf2 ARE act: -1%; Pin1 inhibitor: 9%; A549 viability: -20%

Results for N#Cc1cc2c(nc1SCC(=O)Nc1cccc(C(F)(F)F)c1)C1CCN2CC1 ?
Nrf2 inh: 21µM*; Nrf2 ARE act: 2%; Pin1 inhibitor: 23%; A549 viability: -14%

What do the screens show for `COc1cc2cc(c1Cl)N(C)C(=O)CC(OC(=O)C(C)N(C)C(C)=O)C1(C)OC1C(C)C1CC(O)(NC(=O)O1)C(OC)C=CC=C(C)C2` (centres undefined)?
Nrf2 inh: inconclusive; Nrf2 ARE act: -1%; Pin1 inhibitor: -4%; A549 viability: -18%

How did CC1CC(C)CC(C)C(O)C(C#N)=CC=CCC(C2CCCC2C(=O)O)OC(=O)CC(O)C(C)C1 (centres undefined) do in these assays?
Nrf2 inh: 0.52µM*; Nrf2 ARE act: -1%; Pin1 inhibitor: 23%; A549 viability: 2.3µM*

What do the screens show for `COC(=O)C1=C(c2ccc(OCc3ccccc3)cc2)C[C@@H]2CC[C@H]1N2C(=O)NCCCc1ccccc1`?
Nrf2 inh: 15µM*; Nrf2 ARE act: 0%; Pin1 inhibitor: 10%; A549 viability: -18%

Results for COC(=O)[C@@]12CCCCN1[C@H](c1ccc(-c3ccc(Cl)c(Cl)c3)c(OC)c1)[C@@H]1C(=O)N(C)C(=O)[C@@H]12 ?
Nrf2 inh: 21µM*; Nrf2 ARE act: -1%; Pin1 inhibitor: 5%; A549 viability: -14%

How did Fc1ccc([C@@H]2CCNC[C@H]2COc2ccc3c(c2)OCO3)cc1 do in these assays?
Nrf2 inh: -3%; Nrf2 ARE act: -4%; Pin1 inhibitor: 1%; A549 viability: inconclusive

What do the screens show for `CSc1ccc(CN2CCN(C(=O)COc3ccc(C)cc3)CC2)cc1`?
Nrf2 inh: 21µM*!; Nrf2 ARE act: 3%; Pin1 inhibitor: -7%; A549 viability: 0%

How did CCC12CN3CC(CC)(CN(C1)C3c1ccccn1)C2=O (centres undefined) do in these assays?
Nrf2 inh: 17%; Nrf2 ARE act: 0%; Pin1 inhibitor: 0%; A549 viability: 0%

How did Cc1onc(-c2ccccc2Cl)c1C(=O)OCC(=O)c1ccc2c(c1)OCCO2 do in these assays?
Nrf2 inh: inconclusive; Nrf2 ARE act: -1%; Pin1 inhibitor: 25%; A549 viability: -15%

What do the screens show for `O=C1c2ccccc2-c2cc3ccccc3cc21`?
Nrf2 inh: inconclusive; Nrf2 ARE act: 3.2µM*; Pin1 inhibitor: -7%; A549 viability: -2%

What do the screens show for `O=C(CCC1CCCC1)c1c(O)c2ccccc2oc1=O`?
Nrf2 inh: 21µM*; Nrf2 ARE act: 6%; Pin1 inhibitor: -4%; A549 viability: inconclusive

Results for O=C(c1ccc(Cl)cc1)c1cn(Cc2ccccc2)c2cc3c(cc2c1=O)OCCO3 ?
Nrf2 inh: inconclusive; Nrf2 ARE act: 0%; Pin1 inhibitor: 19%; A549 viability: -27%

How did Fc1ccc(C(OCCN2CCN(CCCc3ccccc3)CC2)c2ccc(F)cc2)cc1 do in these assays?
Nrf2 inh: 23µM*; Nrf2 ARE act: -3%; Pin1 inhibitor: 3%; A549 viability: inconclusive

Results for Cn1cccc1CN1CCN(C(=O)COc2ccccc2)CC1 ?
Nrf2 inh: -6%; Nrf2 ARE act: 0%; Pin1 inhibitor: -2%; A549 viability: 0%

Results for CNC(=O)c1cccn(Cc2ccc(C(F)(F)F)cc2)c1=O ?
Nrf2 inh: inconclusive; Nrf2 ARE act: inconclusive; Pin1 inhibitor: -15%; A549 viability: 9%

What do the screens show for `CCc1ccc(OCC(=O)N2CCN(CCc3ccncc3)CC2)cc1`?
Nrf2 inh: 6%; Nrf2 ARE act: 3%; Pin1 inhibitor: 2%; A549 viability: 8%

Results for COC(=O)C1=C(c2cccc(OCc3ccccc3)c2)C[C@@H]2CC[C@H]1N2C(=O)NCCCc1ccccc1 ?
Nrf2 inh: 21µM*; Nrf2 ARE act: 0%; Pin1 inhibitor: 2%; A549 viability: -17%

Bioassay records (PubChem BioAssay)
